High-throughput results: PubChem, National Center for Advancing Translational Sciences (NCATS)
Pf Dd2 inh: Plasmodium falciparum Dd2 growth inhibition; Potency, µM (top dose mostly 28.9 µM), for inactives: at the highest dose activity, negative = inhibition, hits mostly inhibitors; P. falciparum Dd2 growth, SYBR Green, 72 h; 4.3% of 120,000 active; active means well fitted inhibition curve with a large enough effect;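 further: plate controls were DMSO vehicle for no effect and reference drug for full effect; nearly all actives have a fitted effect of over 65% in size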
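Infected erythrocytes (Dd2, 0.3% parasitemia, 2.5% hematocrit final) are added to compound in RPMI-1640/Albumax II medium, grown 72 h at 37C in low oxygen, then lysed with saponin/Triton-X containing SYBR Green and read by fluorescence.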
Starred values were filed as active, the others as inactive; [ ] = remark or other dose. This is one part of a sample in which hits are shown more often than they occur. Potency means the concentration at half of the fitted maximal effect.

For COCCCNc1ncccc1-c1cc(-c2ccccc2)nc2c(C)noc12 the results were Pf Dd2 inh inactive.
CN1C(=O)CCC2(CNC(=O)C3CCC3)CCCC=C12 (centres undefined) was read as Pf Dd2 inh 8%.
O=C(NC1CCCCC1)c1ccc2c(c1)sc1nc(-c3ccc(F)cc3)cn12 was read as Pf Dd2 inh -10%.
Screening CCc1ccc(NC(=O)Cn2ccn3nc4c(c3c2=O)CCCCC4)cc1 returned Pf Dd2 inh inactive.
CCc1nn(CC(=O)NCCCN2CCN(C)CC2)c(=O)c2cc3occc3n12 was read as Pf Dd2 inh 57%.
Cc1nc(CCC(=O)NCc2cc(Cl)cc3c(C)c(-c4ccccc4)[nH]c23)n[nH]1 was read as Pf Dd2 inh -5%.
`O=c1cc(N2CCOCC2)oc2c(-c3ccc(F)c(Cl)c3)nccc12` gave Pf Dd2 inh -9%[44.1 µM].
`CC(C)NC(=O)N1Cc2ccccc2OC2(CCN(C(=O)c3ccc4[nH]ccc4c3)CC2)C1` gave Pf Dd2 inh 10µM*.
COCC1CN(C(=O)CC2CCN(C(C)=O)CC2)CC12CCNCC2 (centres undefined) was read as Pf Dd2 inh 18%.
`CCc1ccc2nc(N3CCC(C(=O)O)CC3)sc2c1` gave Pf Dd2 inh 21%.
`C#CCN1C(=O)C(O)(CC(=O)c2ccc(OC)c(OC)c2)c2cc(Br)ccc21` (centres undefined) gave Pf Dd2 inh -15%.
CCO[C@H]1CN(Cc2ccc(OC)c(OCc3cccc(F)c3)c2)C[C@@H]1O was read as Pf Dd2 inh 13µM*.
Screening CCN(CC)C(=O)c1sc2c(c1C)c(=O)n(-c1ccc(C)c(C)c1)c(=O)n2Cc1cc(=O)n2c(C)cccc2n1 returned Pf Dd2 inh -7%.
Screening CN(C(=O)[C@@H]1C[C@@H](c2ccc(F)cc2)N([S+](=O)([O-])c2ccccc2)C1)c1cccnc1 returned Pf Dd2 inh inactive.
Screening CCCNC(=O)C1CCN(c2cc(C)nc3c(-c4ccc(OC)c(OC)c4)c(C)nn23)CC1 returned Pf Dd2 inh inactive.
`Cc1cnc(-c2ccncc2)n1C1CCN(C(=O)C2CC2)CC1` gave Pf Dd2 inh 6%.
Screening COc1ccc2cc1Nc1ccc(cc1)C[C@H](NCC1CC1)C(=O)N(C)[C@@H](C(=O)Nc1ccccc1)C2 returned Pf Dd2 inh 4µM*.
For COCCNc1ncc(C(=O)O)c(-c2cc(F)cc(F)c2)n1 the results were Pf Dd2 inh 24%.
For O=[S+]1([O-])NCC2(CCN(Cc3cccc(C(F)(F)F)c3)C2)Oc2ccncc21 (centres undefined) the results were Pf Dd2 inh 0%.
For O=C(Nc1ccc(F)cc1)N1CC[C@H]2CC(=O)N(c3ccccc3)CC[C@H]2C1 the results were Pf Dd2 inh 11%[44.1 µM].
CCCN1CCC2(CCN(C(=O)c3ccc(F)cc3)CC2)Oc2ccccc21 was read as Pf Dd2 inh inactive.
For Cc1nn(-c2ccc(F)cc2)c(Oc2ccc(F)cc2F)c1CCC(=O)NCc1ccco1 the results were Pf Dd2 inh inactive.
Screening COc1ccc(N2CCN(c3nc(C(=O)NCc4cccc(C)c4)cs3)CC2)cc1 returned Pf Dd2 inh 3.2µM*.
`CCOc1cc(C2C(C(=O)OC)=C(C)NC3=C2C(=O)c2ccccc23)ccc1OC` (centres undefined) gave Pf Dd2 inh 10µM*.
Screening Cc1ccsc1CN1CCc2n[nH]c(=O)n2CC1 returned Pf Dd2 inh inactive.
`CN1CCN(c2ccc3ncc(Nc4ccccc4F)n3n2)CC1` gave Pf Dd2 inh -1%[44.1 µM].
For CN(Cc1ccccc1)Cc1nc2c(n1Cc1ccccc1)C(=O)N(Cc1ccccc1C#N)CCN2 the results were Pf Dd2 inh 10µM*.
Screening O=C1CCCN1CCCN1C(=O)[C@H]2CN(Cc3ccccc3)C[C@H]2C1=O returned Pf Dd2 inh -16%.
For COc1ccc(C2Cn3nnc(-c4nc(-c5ccncc5)no4)c3CO2)cc1 (centres undefined) the results were Pf Dd2 inh inactive.
Screening O=C([C@H]1C[C@H](Oc2cccnc2)CN1C(=O)CCc1c[nH]c2ccccc12)N1CCOCC1 returned Pf Dd2 inh inactive.
Cc1oc2ccc(O)c(CN(C)Cc3ccccc3)c2c1C(=O)Nc1cccc(Cl)c1C was read as Pf Dd2 inh 3.2µM*.
For COC1CCN(C(=O)c2cnc3c(c2)N(C(=O)CCc2ccccc2)CCC3)CC1 the results were Pf Dd2 inh -23%[44.1 µM].
`O=C(Nc1ccccc1)[C@H]1O[C@H](CCN2CCOCC2)CC[C@@H]1O` gave Pf Dd2 inh -13%[44.1 µM].
For CCOc1ccc(C(=O)N2CCC(Cc3nc(-c4ccc(OC)cc4)no3)CC2)cc1OCC the results were Pf Dd2 inh 8.9µM*.
For O=C(Nc1cnc(-c2cccc(Cl)c2)nc1)c1cc(F)cc(F)c1 the results were Pf Dd2 inh -11%.
COc1cc(C2c3c(-c4ccccc4O)n[nH]c3C(=O)N2CCO)ccc1OCC(C)C (centres undefined) was read as Pf Dd2 inh 10µM*.
`COc1ccc(NC(=O)c2c(NC(=O)c3ccncc3)sc3c2CCC(C(C)(C)C)C3)cc1` (centres undefined) gave Pf Dd2 inh 58%.
`O=c1ncn(CC2CC2)c2ccc(-c3ccc(F)cc3F)nc12` gave Pf Dd2 inh inactive.
Screening CCN(CC)c1cc(C)c2cc(NC(=O)c3cccc(OC)c3)ccc2n1 returned Pf Dd2 inh inactive.
`COc1ccc(N2CCN(C(=O)CN3CCSc4ccccc43)CC2)cc1` gave Pf Dd2 inh 7%.
`CN(C)CCN(Cc1ccco1)C(=O)c1oc2ccccc2c1NC(=O)c1ccccc1` gave Pf Dd2 inh 11µM*.
O=C(Nc1ccc2c(c1)OCCO2)N1CCCC(CN2CCOCC2)CC1 (centres undefined) was read as Pf Dd2 inh -9%.
`CC(=O)Nc1ccc(C2(C(=O)O)CCCCC2)cc1` gave Pf Dd2 inh 3%.
`CCCCN(Cc1cccnc1)C(=O)c1cnc(-c2ccc(C)cc2)[nH]c1=O` gave Pf Dd2 inh -21%.
`Cc1ccc(-n2c(C)nc3c(cnn3-c3ccccc3)c2=O)cc1` gave Pf Dd2 inh 14%.
Screening OCc1cc(CC2(NCc3ccccc3)COC2)no1 returned Pf Dd2 inh 6%[44.1 µM].
For O=C1[C@@H]2C[C@@H](CN2C2CCOCC2)Oc2ccccc2N1Cc1ccccc1 the results were Pf Dd2 inh -30%[44.1 µM].
`O=C(NC1CC(=O)N(c2ccccc2)C1)c1ccc(S(=O)(=O)N2CCOCC2)cc1` (centres undefined) gave Pf Dd2 inh inactive.
Screening COc1ccc(-c2ccccc2NC(=O)C2CCCN(Cc3cccc(F)c3F)C2)cc1 (centres undefined) returned Pf Dd2 inh inactive.
Screening CCN(CC)C(=O)CCc1c(C)nn(-c2ccc(F)cc2)c1Oc1cccc(F)c1 returned Pf Dd2 inh -10%.
CC(C)c1ccc(CNC(=O)c2ccc3c(c2)N(C)C2CCCCN2C3=O)cc1 (centres undefined) was read as Pf Dd2 inh 2.2µM*.
